System: Trichuris muris adult worms
Assay: mean motility score (Paragon pixel variance) of adult worms (arbitrary units); higher = more motile worms, i.e. less anthelmintic effect; extreme values may be limits of the assay
Conditions: 100 µM; 24 h
Procedure, shortened: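 Single adult Trichuris muris worms, collected from infected NOD SCID mice, were placed in 96-well plates with 100 μL RPMI-1640 plus antibiotics and drug at 100 μM (1% v/v DMSO), then kept at 37°C and 5% CO2 for 24 h. Plates were filmed on an automated phenotyping platform (200 frames, 100 ms apart). Motility score came from Paragon pixel-variance analysis, averaged across replicate wells. Each drug had three worms in three wells, run on three separate occasions, with vehicle and positive controls.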

Compound	mean motility score
NCCS [cysteamine]	2360
Nc1ccc(S(=O)(=O)Nc2ccnn2-c2ccccc2)cc1 [sulfaphenazole]	3280
N=C(NCCCCCCNC(=N)NC(=N)Nc1ccc(Cl)cc1)NC(=N)Nc1ccc(Cl)cc1 [chlorhexidine]	320
CC(=O)O [acetic acid]	2710
CN(C)CC/C=C1/c2ccccc2Sc2ccc(Cl)cc21 [chlorprothixene]	5
CN1C(C(=O)Nc2ccccn2)=C(O)c2ccccc2S1(=O)=O [piroxicam]	2510
Cc1nc2n(c(=O)c1CCN1CCC(c3noc4cc(F)ccc34)CC1)CCCC2 [risperidone]	2130
COc1cccc2c1C(=O)c1c(O)c3c(c(O)c1C2=O)C[C@@](O)(C(=O)CO)C[C@@H]3O[C@H]1C[C@H](N)[C@H](O)[C@H](C)O1 [doxorubicin]	2090
CCc1ccc(CCOc2ccc(CC3SC(=O)NC3=O)cc2)nc1 (centres undefined) [pioglitazone]	0
CCCc1nc(C(C)(C)O)c(C(=O)OCc2oc(=O)oc2C)n1Cc1ccc(-c2ccccc2-c2nnn[nH]2)cc1 [olmesartan medoxomil]	3650
N#Cc1ccc(C(c2ccc(C#N)cc2)n2cncn2)cc1 [letrozole]	4830
C=C[C@H]1CN2CC[C@H]1C[C@@H]2[C@@H](O)c1ccnc2ccc(OC)cc12 [quinidine]	1610
FC(F)(F)C(F)(F)C(F)(F)C(F)(F)C(F)(F)C(F)(F)C(F)(F)C(F)(F)Br [perflubron]	1630
CN/C(=C\[N+](=O)[O-])NCCSCc1csc(CN(C)C)n1 [nizatidine]	3800
COc1cc2c(Nc3ccc(Br)cc3F)ncnc2cc1OCC1CCN(C)CC1 [vandetanib]	0
COc1cc2nccc(Oc3ccc(NC(=O)NC4CC4)c(Cl)c3)c2cc1C(N)=O [lenvatinib]	2500
CCOC(=O)N1CCC(=C2c3ccc(Cl)cc3CCc3cccnc32)CC1.Cl [loratadine hydrochloride]	0
CC(C)c1ccc2oc3nc(N)c(C(=O)O)cc3c(=O)c2c1 [amlexanox]	1570
COc1ccc2c(c1)c(CC(=O)O)c(C)n2C(=O)c1ccc(Cl)cc1 [indomethacin]	2460
COc1ccc2cccc(CCNC(C)=O)c2c1 [agomelatine]	3270
O=C(CCCCCCC(=O)Nc1ccccc1)NO [vorinostat]	1260
NS(=O)(=O)c1cc2c(cc1C(F)(F)F)NCNS2(=O)=O [hydroflumethiazide]	1060
OCCO [ethylene glycol]	3150
C[C@]12C=CC(=O)C=C1CC[C@@H]1[C@@H]2[C@@H](O)C[C@@]2(C)[C@H]1CC[C@]2(O)C(=O)CO [prednisolone]	659

Source: the supplement of paper PMC10503962
